Jurkat NFkB inh: lowers PMA/ionomycin-induced NF-kB signal in Jurkat cells; PMA/ionomycin-induced NF-kB luciferase reporter, luminescence; inhibition, % at 4 µM; 0.53% of 330,000 active; AID 435003; in the data active = inhibition above about 50%
Gli-Sufu antag: antagonists of Gli-Sufu signaling | Sufu-KO-LIGHT fibroblasts, Gli luciferase reporter luminescence | inhibition, % at 5 µM | 0.74% of 340,000 active | AID 588413;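 active = inhibition above about 55%, limit read from the data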;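 also: 0% = DMSO-treated cells and 100% = wells with medium but no cells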
CSC inhib: blocks cancer stem cells; cancer stem cell-like cells viability, luminescence; inhibition, % at 7.5 µM; 1.1% of 300,000 active; in the data active = inhibition above about 75%; tested in HMLE shEcad cells
Mdm2 MdmX PPI: inhibitors of human Mdm2/MdmX interaction. O15151+Q00987. SaOS-2 split-luciferase Mdm2/MdmX complementation, luminescence. inhibition, % at 8 µM. 3% of 330,000 active;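 active = inhibition of at least 50% at 8 µM in the primary screen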
697 NFkB inh: inhibitors of the PMA/ionomycin-induced NF-kB reporter in 697 B cells; inhibition, % at 4 µM; 697 B-cell NF-kB luciferase reporter, 16 h; 0.33% of 330,000 active; in the data active = inhibition above about 35%
aSyn UTR inh: 5' untranslated region of α-synuclein, MLPCN primary screen; inhibition, % (tested at 7.5 µM); 0.82% of 300,000 active; alpha-synuclein 5'UTR reporter, inhibitor activity; AID 1813; in the data active = inhibition above about 60%;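 also: H4 neuroglioblastoma cells stably carrying SNCA 5'UTR luciferase fusion; 0% = DMSO wells and 100% = positive control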
Mdm2 MdmX conf: human Mdm2/MdmX binding inhibition, confirmed | shares compounds with Mdm2 MdmX PPI | luminescent assay | inhibition, % at 8 µM | 55% of 10,000 active; in the data active = inhibition above about 40%
FLuc counter: full-length luciferase inhibition in Mdm2/MdmX counter-screen. inhibition, % at 8 µM. AID 504607. 77% of 6,200 active. SaOS-2 full-length luciferase counterscreen, luminescence. shares compounds with Mdm2 MdmX PPI;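 active = mean inhibition at 8 µM reaching about 37%, which flags the compound as non-specific, limit read from the data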;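 also: p53-null SaOS-2 cells with luciferase driven by a doxycycline-inducible promoter; compound on cells about two nights before reading with doxycycline added after day one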
Starred values were filed as active, the others as inactive. Most compounds without a hit are left out; they make up all but 4.5% or so of the library.

How did Cc1c(C(=O)N2CCN(S(=O)(=O)c3cc(F)ccc3F)CC2)oc2ccccc12 do in these assays?
Jurkat NFkB inh: 4; Gli-Sufu antag: -1; Mdm2 MdmX PPI: 4; 697 NFkB inh: 6

How did Cc1nc2c(-c3ccc(F)cc3)c(C)nn2c(C)c1CCC(=O)Nc1ccccc1 do in these assays?
Jurkat NFkB inh: 12; Gli-Sufu antag: -2; CSC inhib: -2; Mdm2 MdmX PPI: 24; 697 NFkB inh: 1; aSyn UTR inh: 24

Results for Cc1ccccc1CN1C(=O)c2ccccc2S(=O)c2ccc(C(=O)NCCCN3CCOCC3)cc21 (centres undefined) ?
Jurkat NFkB inh: 1; Gli-Sufu antag: -6; CSC inhib: -5; Mdm2 MdmX PPI: 23; 697 NFkB inh: -16; aSyn UTR inh: -5

How did Cc1onc(-c2ccccc2)c1C(=O)NC(=S)NNC(=O)c1ccc(O)cc1O do in these assays?
Jurkat NFkB inh: 12; Gli-Sufu antag: 14; CSC inhib: 34; Mdm2 MdmX PPI: 59*; 697 NFkB inh: -12; aSyn UTR inh: 64*; Mdm2 MdmX conf: 43*; FLuc counter: 71*

What do the screens show for `O=C1/C(=C/c2ccccn2)COc2ccccc21`?
Jurkat NFkB inh: -15; Gli-Sufu antag: -8; CSC inhib: 0; Mdm2 MdmX PPI: 2; 697 NFkB inh: 0; aSyn UTR inh: -40

Results for CC(C)(O)C#Cc1ccc([C@@H]2C[C@H]3CN(c4ccccc4)C(=O)[C@]34CCCN24)s1 ?
Jurkat NFkB inh: 23; Gli-Sufu antag: 46; CSC inhib: 41; Mdm2 MdmX PPI: 64*; 697 NFkB inh: -3; aSyn UTR inh: 3; Mdm2 MdmX conf: 41*; FLuc counter: 60*

Results for CCc1cc2cc(C(=O)Nc3ccc(F)cc3)sc2s1 ?
Jurkat NFkB inh: -48; Gli-Sufu antag: -72; CSC inhib: -1; Mdm2 MdmX PPI: -31; 697 NFkB inh: 6; aSyn UTR inh: -150

Results for N#CC1(NC(=O)Cn2ncc(Cl)c(Cl)c2=O)CCCCC1 ?
Jurkat NFkB inh: 8; Gli-Sufu antag: 1; CSC inhib: -9; Mdm2 MdmX PPI: 98*; 697 NFkB inh: -13; aSyn UTR inh: -206; Mdm2 MdmX conf: 83*; FLuc counter: 30

What do the screens show for `N#Cc1nccnc1S(=O)(=O)c1cccs1`?
Jurkat NFkB inh: 15; Gli-Sufu antag: 1; CSC inhib: 14; Mdm2 MdmX PPI: 74*; 697 NFkB inh: -16; aSyn UTR inh: -48; Mdm2 MdmX conf: 47*; FLuc counter: 0

How did CCOc1ccc(-c2nc(N)ncc2Oc2ccc(OC)cc2)c(O)c1 do in these assays?
Jurkat NFkB inh: 11; Gli-Sufu antag: 1; CSC inhib: -1; Mdm2 MdmX PPI: 14; 697 NFkB inh: -2; aSyn UTR inh: 52

Results for CCC1Nc2ncnc(N3CCN(c4ccccc4)CC3)c2N(Cc2ccc(Br)cc2)C1=O (centres undefined) ?
Jurkat NFkB inh: 13; Gli-Sufu antag: 8; CSC inhib: 14; Mdm2 MdmX PPI: 53*; 697 NFkB inh: 0; aSyn UTR inh: 4; Mdm2 MdmX conf: 13

Results for CCOc1ccc(N2CC(C(=O)N3CCN(c4ccccn4)CC3)CC2=O)cc1 (centres undefined) ?
Jurkat NFkB inh: 8; Gli-Sufu antag: -4; CSC inhib: -7; Mdm2 MdmX PPI: 7; 697 NFkB inh: 3; aSyn UTR inh: 7

Results for COc1ccccc1CN1CCC(CNS(=O)(=O)c2cc(-c3cc(C)no3)ccc2C)CC1 ?
Jurkat NFkB inh: 5; Gli-Sufu antag: 38; CSC inhib: 24; Mdm2 MdmX PPI: 56*; 697 NFkB inh: 4; aSyn UTR inh: -14; Mdm2 MdmX conf: 44*; FLuc counter: 75*

How did COc1ccc(CC(=O)Nc2ccc(/C(C)=N/NC(=O)c3cccc([N+](=O)[O-])c3)cc2)cc1 do in these assays?
Jurkat NFkB inh: -8; Gli-Sufu antag: 0; CSC inhib: -3; Mdm2 MdmX PPI: 57*; 697 NFkB inh: -22; aSyn UTR inh: -32; Mdm2 MdmX conf: -4

Results for Cc1cc([N+](=O)[O-])ccc1NC(=O)CN1CCN(Cc2ccccc2)CC1 ?
Jurkat NFkB inh: -6; Gli-Sufu antag: 2; CSC inhib: -3; Mdm2 MdmX PPI: 22; 697 NFkB inh: 1; aSyn UTR inh: 15

Results for CCC1=NN(C(=O)c2ccccc2Br)C(O)(c2ccc(Br)cc2)C1 (centres undefined) ?
Jurkat NFkB inh: 1; Gli-Sufu antag: -6; CSC inhib: -9; Mdm2 MdmX PPI: 10; 697 NFkB inh: 21; aSyn UTR inh: -10

What do the screens show for `COc1ccc(OCC(=O)Nc2ccncc2)cc1`?
Jurkat NFkB inh: 5; Gli-Sufu antag: 5; CSC inhib: -9; Mdm2 MdmX PPI: -19; 697 NFkB inh: 13; aSyn UTR inh: -2

How did COC(=O)C1=C(C)N(Cc2ccccc2)C(=NCc2ccc(OC)cc2)N[C@H]1c1cccc(F)c1 do in these assays?
Jurkat NFkB inh: -15; Gli-Sufu antag: -26; CSC inhib: 14; Mdm2 MdmX PPI: 87*; 697 NFkB inh: -4; aSyn UTR inh: 16; Mdm2 MdmX conf: 47*; FLuc counter: 57*

What do the screens show for `Cc1ccc(Cc2cnc(NC(=O)CN3CCOCC3)s2)cc1Cl`?
Jurkat NFkB inh: -9; Gli-Sufu antag: -2; CSC inhib: 0; Mdm2 MdmX PPI: 2; 697 NFkB inh: -28; aSyn UTR inh: -19

Results for CCC[C@@H](CNC)NC[C@H](Cc1ccccc1)NCCCCc1ccccc1 ?
Jurkat NFkB inh: 11; Gli-Sufu antag: 18; CSC inhib: 133*; Mdm2 MdmX PPI: 97*; 697 NFkB inh: -22; aSyn UTR inh: -16; Mdm2 MdmX conf: 83*; FLuc counter: 55*

How did O=C(CN1CCN(Cc2ccccc2)CC1)Nc1ccc([N+](=O)[O-])cc1C(=O)Nc1ccccc1F do in these assays?
Jurkat NFkB inh: 7; Gli-Sufu antag: 24; CSC inhib: 10; Mdm2 MdmX PPI: 54*; 697 NFkB inh: 11; aSyn UTR inh: 28; Mdm2 MdmX conf: 30

Results for COc1ccc(OC)c(/C=C2\SC(=S)N(Cc3cccnc3)C2=O)c1 ?
Jurkat NFkB inh: 1; Gli-Sufu antag: 11; CSC inhib: 52; Mdm2 MdmX PPI: 73*; 697 NFkB inh: -1; aSyn UTR inh: -62; Mdm2 MdmX conf: 44*; FLuc counter: 49*

Screening data deposited in PubChem BioAssay by several laboratories.
